Experimental findings from PubChem BioAssay AID652197 (Broad Institute, 2013) are described below.

Each structure is given as a SMILES string. Hit rate of the full screen: of about 340,000 compounds, about 500 (0.15%) were called active.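 The calls were made as follows: active = mean replicate inhibition of at least 30%, or all replicates individually reaching that 30% level; inactive = mean below 30% and not every replicate reaching it.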 Many of the other results were omitted from the sample, so actives are more common in it than they were.

In this assay the target is Endoplasmic reticulum aminopeptidase 1 (Homo sapiens) (UniProt Q9NZ08). The assay can be described thus: human ERAP1 aminopeptidase inhibitors, primary screen, biochemical, single point, plate reader (AID 652197).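 Also: 0% = neutral control wells and 100% = L-leucinethiol positive control wells.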 Conditions: recombinant ERAP1, Leu-AMC fluorescence, 60 min; at 10.7 µM; active compounds read high.
Endoplasmic reticulum aminopeptidase 1 (Homo sapiens), sequence (Q9NZ08 whole entry, looked up): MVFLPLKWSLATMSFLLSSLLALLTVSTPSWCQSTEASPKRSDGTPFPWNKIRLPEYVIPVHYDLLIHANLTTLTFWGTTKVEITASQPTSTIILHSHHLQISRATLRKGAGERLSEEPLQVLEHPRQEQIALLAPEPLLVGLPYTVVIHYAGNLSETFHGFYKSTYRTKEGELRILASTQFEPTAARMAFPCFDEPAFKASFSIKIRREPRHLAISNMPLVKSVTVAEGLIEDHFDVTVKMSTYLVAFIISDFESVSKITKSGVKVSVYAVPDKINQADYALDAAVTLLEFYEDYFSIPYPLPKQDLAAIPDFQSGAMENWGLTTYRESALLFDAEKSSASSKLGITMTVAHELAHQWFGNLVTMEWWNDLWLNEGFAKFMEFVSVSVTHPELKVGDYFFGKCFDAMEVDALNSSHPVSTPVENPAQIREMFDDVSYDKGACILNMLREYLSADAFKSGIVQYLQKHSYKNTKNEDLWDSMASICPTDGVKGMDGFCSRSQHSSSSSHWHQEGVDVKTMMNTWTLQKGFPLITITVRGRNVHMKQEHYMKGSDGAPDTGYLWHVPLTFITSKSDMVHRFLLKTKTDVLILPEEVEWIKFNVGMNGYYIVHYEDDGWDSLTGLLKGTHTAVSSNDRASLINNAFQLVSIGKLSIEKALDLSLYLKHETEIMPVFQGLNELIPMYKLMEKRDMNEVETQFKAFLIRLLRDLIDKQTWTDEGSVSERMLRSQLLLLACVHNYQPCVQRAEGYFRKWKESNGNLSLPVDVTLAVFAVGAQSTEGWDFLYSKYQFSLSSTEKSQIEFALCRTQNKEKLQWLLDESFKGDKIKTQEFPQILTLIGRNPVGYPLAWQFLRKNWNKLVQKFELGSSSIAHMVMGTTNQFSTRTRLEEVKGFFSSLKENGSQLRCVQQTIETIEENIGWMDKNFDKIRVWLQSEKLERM
On to `C[C@H](CO)N1C[C@H](C)[C@H](CN(C)C(=O)c2ccccc2)OCCCC[C@H](C)Oc2ccc(N(C)C)cc2C1=O`, for which the inhibition is 1.85% (inactive).

With `O=C(C[C@@H]1C=C[C@H](NC(=O)C2CCC2)[C@@H](CO)O1)NCC1CC1`, the inhibition was 0.604% (inactive).

Turning to `COc1ccc(NC(=O)N(C)C[C@@H]2OCCCC[C@@H](C)Oc3ccc(NS(C)(=O)=O)cc3C(=O)N([C@@H](C)CO)C[C@H]2C)cc1`, the inhibition is 4.38% (inactive).

In the case of `COCCNC(=O)c1snc2ccc(Cl)cc12`, the inhibition is -4.43% (inactive).

For the compound `CC(C)C#Cc1cnc2c(c1)C(=O)N([C@H](C)CO)C[C@H](C)[C@@H](CN(C)C(=O)Nc1cc(F)ccc1F)O2`, the inhibition is 1.03% (inactive).

`COCCNC(=O)CSc1nc(N)c(NC(=O)c2ccco2)c(=O)[nH]1`: the inhibition is -7.96% (inactive).

For `CO[C@@H]1CN(C)C(=O)c2ccc(NC(=O)Nc3cc(F)ccc3F)cc2OC[C@@H](C)N(C)C[C@@H]1C`, the inhibition was 2.65% (inactive).

Consider `Cc1ccc(S(=O)(=O)Nc2ccc3c(c2)C(=O)N([C@H](C)CO)C[C@@H](C)[C@@H](CN(C)S(C)(=O)=O)OCCCC[C@@H](C)O3)cc1`, for which the inhibition is 3.3% (inactive).

Take `O=C(Nc1cccc(F)c1)N1CC(=O)N2[C@H](C1)[C@H](c1ccc(-c3ccccc3F)cc1)[C@@H]2CO`: the inhibition was 0.092% (inactive).

Turning to `COc1ccc(CCNC(=O)COC(=O)c2cnc(Cl)c(Cl)c2)cc1`, the inhibition was -0.478% (inactive).

Consider `COCCNC(=O)Nc1ccc2nc(-c3ccco3)c(-c3ccco3)nc2c1`, for which the inhibition was 30.5% (active).

With `Cc1ccc(S(=O)(=O)Nc2ccc3c(c2)C(=O)N([C@@H](C)CO)C[C@@H](C)[C@H](CN(C)Cc2ccc(Cl)c(Cl)c2)OCCCC[C@@H](C)O3)cc1`, the inhibition is 0.461% (inactive).

For the compound `O=C(NCCCNCc1ccccc1)c1ccc(/C=N/O)nc1`, the inhibition was 4.32% (inactive).

On to `C[C@H]1CN([C@@H](C)CO)C(=O)Cc2cc(NC(=O)Cn3cnnn3)ccc2O[C@H]1CN(C)CC1CC1`, for which the inhibition is 2.17% (inactive).

`COc1ccc2c3c([nH]c2c1)[C@@H](CO)N(S(C)(=O)=O)CC31CN(CC2CC2)C1`: the inhibition was -2.67% (inactive).

In the case of `CCCC#Cc1ccc([C@@H]2[C@@H](CO)N3C(=O)CN(C(=O)Nc4cccc(F)c4)C[C@H]23)cc1`, the inhibition was -1.93% (inactive).

With `O=C(C[C@@H]1CC[C@H](NC(=O)CN2CCOCC2)[C@@H](CO)O1)NCCc1ccccc1`, the inhibition was 0.528% (inactive).

Take `CC(=O)O[C@H]1CC[C@@]2(C)[C@@H](CC[C@@H]3[C@@H]2CC[C@]2(C)[C@@H](C(C)(C)O)C[C@@H]32)C1`: the inhibition was -4.42% (inactive).

As to `C/C=C/c1ccc2c(c1)[C@H]1[C@H](CCN1S(=O)(=O)c1cn(C)cn1)[C@H](CO)N2`, the inhibition is -3.06% (inactive).

Regarding `Cc1cc2c(nc1C)CCCN2C`, the inhibition is 56.4% (active).

With `CCCNC(=O)Nc1ccc2c(c1)OC[C@H](C)N(C(=O)C1CCC1)C[C@H](C)[C@@H](OC)CN(C)C2=O`, the inhibition is 2.58% (inactive).

`CNC(=O)C[C@H]1CC[C@@H]2[C@H](COc3ccc(NC(=O)Nc4ccc(F)c(F)c4)cc3C(=O)N2C)O1`: the inhibition is 0.113% (inactive).

For `C#Cc1ccc([C@H]2C=C(C(=O)O)O[C@@H](OCC)[C@@H]2CCCO)cc1`, the inhibition is -6.5% (inactive).

With `CN1c2ccc(Br)cc2[C@@H]2[C@@H](CCN2S(=O)(=O)c2ccc(F)cc2)[C@@H]1CO`, the inhibition was -0.368% (inactive).

Consider `CNC[C@H]1Oc2cc(-c3ccc(OC)cc3)ccc2S(=O)(=O)N([C@H](C)CO)C[C@@H]1C`, for which the inhibition was -1.76% (inactive).

Take `C[C@@H]1CCCCO[C@H](CN(C)C(=O)c2ccccc2)[C@H](C)CN([C@@H](C)CO)C(=O)c2cc(NC(=O)Nc3ccc4c(c3)OCO4)ccc2O1`: the inhibition was -5.55% (inactive).

On to `CC(=O)NC[C@H]1[C@@H](c2ccc(C#CC(C)C)cc2)[C@@H](CO)N1Cc1ccccn1`, for which the inhibition is 3.95% (inactive).

For `O=C(C[C@@H]1C=C[C@H](NC(=O)CN2CCOCC2)[C@@H](CO)O1)NCc1cccc(F)c1`, the inhibition was 0.919% (inactive).

Regarding `CO[C@@H]1CN(C)C(=O)c2cc(NC(=O)NC3CCCC3)ccc2OC[C@H](C)NC[C@H]1C`, the inhibition was 1.04% (inactive).

`C[C@H](NC(=O)[C@@H]1[C@@H](CO)[C@@H]2Cn3c(ccc(-c4cccc(F)c4)c3=O)[C@@H]2N1C)c1ccccc1`: the inhibition was 5.74% (inactive).

For the compound `O=C(NCC1CC1)[C@@H]1[C@@H](CO)[C@@H]2Cn3c(ccc(C4=CCCC4)c3=O)[C@H]1N2CCC(F)(F)F`, the inhibition was 6.29% (inactive).

As for `O=C(N[C@H]1C=C[C@@H](CC(=O)N2CCc3ccccc3C2)O[C@@H]1CO)C1CCOCC1`, the inhibition is -0.073% (inactive).

With `Cn1c(=O)[nH]c(=O)c2c1[nH]c(=S)n2Cc1ccccc1`, the inhibition is 30.6% (active).

For `CC(=O)N1Cc2cc(C(=O)NCc3cc(F)cc(F)c3)nc(-c3cccc(C4=CCCC4)c3)c2[C@@H]1CCO`, the inhibition was 3.25% (inactive).

As to `COc1ccc(CC2c3cc(OC)c(OC)cc3CC[N+]2(C)CCC(=O)OCCCCCOC(=O)CC[N+]2(C)CCc3cc(OC)c(OC)cc3C2Cc2ccc(OC)c(OC)c2)cc1OC` (stereo not drawn), the inhibition is -5.26% (inactive).

Consider `CCCN1C[C@H](C)[C@@H](OC)CN(C)C(=O)c2ccc(NC(=O)c3cnccn3)cc2OC[C@H]1C`, for which the inhibition is 4.52% (inactive).

With `Cc1c(C)c2c(OCC(=O)N[C@@H](C(=O)O)c3ccccc3)cc3c(c2oc1=O)CCC(C)(C)O3`, the inhibition is 31.7% (active).

For the compound `Cc1noc(C)c1S(=O)(=O)Nc1cccc2c1O[C@@H](CN(C)S(=O)(=O)c1cn(C)cn1)[C@@H](C)CN([C@H](C)CO)C2=O`, the inhibition was 1.15% (inactive).

For `C[C@@H]1CCCCO[C@@H](CN(C)S(=O)(=O)c2cccs2)[C@H](C)CN([C@H](C)CO)C(=O)c2cc(NC(=O)CCCN(C)C)ccc2O1`, the inhibition was 0.521% (inactive).

For `C[C@@H]1CN([C@@H](C)CO)C(=O)c2cc(NC(=O)C3CCCCC3)ccc2O[C@@H](C)CCCCO[C@H]1CN(C)C(=O)CCC(F)(F)F`, the inhibition is -1.11% (inactive).

Take `O=C(Nc1ccccc1F)N[C@@H]1CC[C@@H](CCNC(=O)C2CC2)O[C@H]1CO`: the inhibition is -0.77% (inactive).

Take `CCCNC(=O)C[C@H]1C[C@H]2c3cc(NC(=O)COC)ccc3O[C@H]2[C@H](CO)O1`: the inhibition is 0.774% (inactive).

For the compound `O=C(C[C@@H]1CC[C@H](NC(=O)NC2CCCCC2)[C@H](CO)O1)NCc1ccc(F)cc1`, the inhibition was 0.011% (inactive).

With `C[C@@H]1CN([C@@H](C)CO)C(=O)c2cc(C#CC3CCCCC3)cnc2O[C@H]1CN(C)C(=O)Cc1ccccn1`, the inhibition is 4.3% (inactive).
